# Bioassay records as filed in PubChem BioAssay.
# AmpC no deterg – AmpC beta-lactamase inhibition without detergent | Potency, µM (highest dose often 57.1 µM), without a hit: top-dose activity change, negative = inhibition, most hits filed as inhibitors | 330,000 tested, 0.52% active | AID 485341 | AmpC nitrocefin hydrolysis, absorbance 480 nm, 0.0001% Triton;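 further: potency means the concentration at half of the fitted maximal effect; plate controls were no compound for no effect and no enzyme for full effect; nearly all actives have a fitted effect of over 20% in size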
# Target sequence (P00811 whole entry, looked up): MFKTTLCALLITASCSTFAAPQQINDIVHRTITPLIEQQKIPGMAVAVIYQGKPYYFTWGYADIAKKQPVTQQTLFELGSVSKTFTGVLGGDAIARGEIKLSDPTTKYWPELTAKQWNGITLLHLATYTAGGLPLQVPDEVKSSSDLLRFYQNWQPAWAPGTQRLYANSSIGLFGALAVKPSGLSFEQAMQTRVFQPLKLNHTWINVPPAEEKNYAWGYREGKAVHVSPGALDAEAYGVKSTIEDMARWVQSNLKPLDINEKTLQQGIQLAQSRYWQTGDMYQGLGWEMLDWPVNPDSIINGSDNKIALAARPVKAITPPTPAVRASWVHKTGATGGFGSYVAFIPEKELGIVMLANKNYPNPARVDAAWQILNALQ
#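 20 mM phosphate pH 7.0 + 0.01% (detergent screen) or 0.0001% Triton X-100; 5.3 nM AmpC reagent; cpd preinc 15 min RT; nitrocefin (800 uM stock) to start; A480 q20 s × 4 min; Activity was normalised to no-enzyme and no-compound control wells.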
# CHX counter – affects cycloheximide protein synthesis inhibition readout, counter-screen; cell reporter, cycloheximide protein synthesis inhibition counterscreen; max response, %; 300,000 tested, 12% active; in the data active means max response mostly above about 13%, no sharp cut-off; inactive means mostly below about 14%; further: read at 38.3 µM for the half of the compounds with a filed dose; 0% is about no effect
# NS1 inh – blocks influenza NS1 protein function; Potency, µM (titrated, usually from 46.1 µM), for the others: at the highest dose activity, positive = more growth; 270,000 tested, 0.4% active; calls by dose curve; further: potency means the concentration at half of the fitted maximal effect; actives are rising curves; nearly all actives have a fitted effect of over 50% in size
#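 In this qHTS, NS1 from influenza A is expressed in budding yeast, where it slows growth. Cells are switched from glucose to 2% galactose medium (pH 6.0, -URA), treated with compound, and growth recovery is read at OD600.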
# AmpC inh detg – inhibitors of E. coli AmpC beta-lactamase with detergent. AmpC hydrolysis of nitrocefin, absorbance 480 nm, 0.01% Triton. 370,000 tested, 0.041% active. Potency, µM (titrated, usually from 114 µM), without a hit: top-dose activity change, negative = inhibition, actives largely listed as inhibitors;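 further: potency means the concentration at half of the fitted maximal effect; 0% = no-compound wells and -100% = no-enzyme wells; nearly all actives have a fitted effect of over 25% in size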
#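 AmpC (5.3 nM in the dispensed reagent) in 20 mM phosphate pH 7.0 with 0.01% (detergent screen) or 0.0001% Triton X-100 was preincubated with compounds for 15 min at room temperature. Nitrocefin was then added from an 800 uM solution, and hydrolysis was followed at 480 nm.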
# Shiga toxin inh – inhibitors of Shiga toxin in Vero cells; Vero cells, Shiga toxin protein synthesis inhibition reporter; inhibition, % at 38.7 µM; 290,000 tested, 9.2% active; in the data active means inhibition mostly above about 28%, no sharp cut-off; inactive means mostly below about 43%; further: 0% is about no effect
# An asterisk follows results filed as active; u = inconclusive; x = no result given; + = active, no number; ! = a repeat was not active. Only a selection was taken, and hits are over-represented in it overall. Unless noted, the call rests on the fitted dose curve; in most records, active means well fitted curve in the direction sought with a large enough effect; inconclusive means small, poorly fitted or top-dose-only effect, or another doubt; inactive means no such curve, though single readings can be large; an effect the other way counts as inactive or inconclusive.
SMILES,AmpC no deterg,CHX counter,NS1 inh,AmpC inh detg,Shiga toxin inh
O=C1NC2(CCCCC2)C(=O)N1/N=C/c1ccccc1Br,-0.1%,22.9*,-8.4%,-1.7%,37.1
CCN(CCO)c1nc(N2CCCCC2)c2cnn(C)c2n1,1.2%,-4.5,-9.6%,-8.2%,-5.0
Cc1c(C(=O)N(Cc2ccccc2F)C2CCS(=O)(=O)C2)oc2ccccc12 (stereo unspecified),x,x,x,14.0%,x
COCCOC1CCN(C(=O)C2CCC(=O)N(CCc3cccc(F)c3)C2)CC1 (stereo unspecified),9.4%,4.2,5.7%,0.8%,-4.4
COc1ccc(NC(=O)NCc2ccccn2)c(OC)c1,-6.1%,-1.9,6.0%,7.1%,-7.8
Fc1ccc(SCCc2ccccn2)cc1,0.9%,51.6*,2.3%,10.4%,71.8*
Cc1ccc(S(=O)(=O)N2CCC(C(=O)N[C@@H](C)C(=O)Nc3ccc4c(c3)OCO4)CC2)cc1,7.9%,6.3,-24.5%,35.5µM*,26.7
CN(C)S(=O)(=O)c1ccc(C(=O)Nc2cc(S(=O)(=O)Nc3ccccc3Cl)ccc2N2CCCCC2)cc1,3.16µM*,-4.5,u,-3.9%,8.8
COc1ccc(-c2cc3nc(C)cc(C)n3n2)cc1,16.8%,34.7*,-11.6%,-5.1%,47.6*
c1cc2c(cc1-c1cnc3n1CCC3)OCCO2,-18.3%,15.8,-1.5%,u,86.9*
Cc1nc(NC(=O)/C=C/c2ccccc2)sc1C(=O)N(C)C,-12.8%,40.2*,-18.3%,1.1%,80.3*
O=C(/C=C/c1ccc2c(c1)OCO2)c1ccc[nH]1,-37.2%,78.7*,-8.9%,u,+
Cn1cc(C(=O)Nc2ccc(F)c(F)c2)cn1,-15.1%,0.5,-3.7%,1.7%,18.5
S=c1[nH]nc(-c2cc3c(s2)-c2ccccc2CC3)o1,u,30.1*,-8.0%,-5.3%,56.3*
C[C@H]1C[C@H]2[C@H]3CCC4=CC(=O)C=C[C@@]4(C)[C@]3(F)[C@H](O)C[C@]2(C)[C@@]1(O)C(=O)COP(=O)(O)O,x,x,-2.7%,x,x
Cc1ccc(-c2nnc3c4ccccc4c(C)nn23)cc1NC(=O)c1ccco1,x,x,1.0%,x,x
NC(=O)c1cc([N+](=O)[O-])ccc1NCCN1C(=O)c2ccccc2C1=O,-20.1%,23.4*,x,8.0%,65.3*
CC(/C=C/c1ccccc1)=N\NC(=S)NC(C)C,-5.4%,82.1*,15.5%,1.9%,98.8*
COc1cccc(NC(=O)NCc2ccccc2F)c1,-28.4%,40.1*,-2.7%,8.2%,97.0*
Cc1ccc(NC(=O)c2cn3c4c(ccc(Cl)c4c2=O)OC(C)C3)c(C)c1 (stereo unspecified),x,x,x,-4.0%,x
Cc1nnc(NC(=O)CSCc2cc(=O)c3ccc(C)c(C)c3[nH]2)s1,x,x,x,19.7%,x
C/C(CC(=O)NC1CCCCC1)=N\NC(=O)c1ccccc1C,-2.2%,13.6,-37.4%,-10.8%,63.4*
CC(C)(C)S(=O)(=O)Cc1nc(-c2ccc(Cl)c(Cl)c2)cs1,26.7%,30.3*,-4.5%,-1.4%,65.0*
COCCNC(=O)c1cc2n(n1)CCCN(Cc1ccc(C)cc1)C2=O,x,x,x,-4.0%,x
O=C(NCc1ccco1)c1cccc(F)c1,x,1.7,0.9%,-4.4%,-2.9
SMILES,AmpC no deterg,CHX counter,NS1 inh,AmpC inh detg,Shiga toxin inh
CC(C)C(=O)Nc1ccc(NC(=O)c2ccccn2)cn1,-22.9%,26.5*,-6.2%,u,41.6*
COc1cc(-c2nc3ccccc3s2)ccc1O,-16.5%,44.8*,-86.1%,-9.6%,80.5*
O=C(Nc1sc2c(c1C(=O)O)CCCC2)c1cccs1,-30.1%,27.2*,-180.1%,u,127.4*
CN(C)c1ccc2nc3ccc(=[N+](C)C)cc-3sc2c1,-6.2%,63.7*!,x,-2.4%,88.0*
O=C(CC1SC(=O)NC1=O)Oc1ccc(/C=N/NC(=O)c2ccccc2O)cc1 (stereo unspecified),-52.6%,23.2*,1.6%,-2.9%,36.5*
Oc1ccc(Cl)cc1CNc1cnc2ccccc2c1,-53.4%,14.5*,-7.6%,u,31.7
Cc1ccc(SCC(=O)Nc2ccc(N3CCN(c4ccccc4)CC3)c(F)c2)cc1,-9.5%,-2.2,10.8%,-1.6%,10.8
CCn1c2ccc(Cl)cc2c2nc3ccccc3nc21,-0.5%,-2.5,-10.2%,-12.7%,-13.1
N#C/C(=C/N1CCOCC1)c1ccccc1,0.4%,6.3,-8.0%,5.3%,21.7
COc1cccc(CNC(=O)Cn2c(=O)ccc3cc(S(=O)(=O)N4CCC(C)CC4)ccc32)c1,x,x,x,4.3%,x
Cc1cccc(CNC(=O)c2cccc(NC(=O)N3CCSc4ncccc43)c2)c1,x,x,x,11.3%,x
Cc1cccc(NCc2ccc(Br)cc2)n1,-8.6%,35.3*,1.5%,0.6%,109.0*
O=C(COC(=O)Cn1c(C(F)(F)F)nc2ccccc21)Nc1ccc2c(c1)OCCO2,-12.5%,-2.2,4.3%,-1.7%,-0.9
Cc1cc2nc3ccc(=[N+](C)C)cc-3sc2cc1N,8.2%,35.6*,14.1%,u,47.7*
CN(C)CCCN(C(=O)c1ccc2c(c1)CCCC2)c1nc2cc3c(cc2s1)OCO3,121.1%,-3.4,3.0%,-7.4%,-11.0
O=C(CSc1ncccn1)Nc1ccc2[nH]c(=O)[nH]c2c1,-9.4%,x,x,-5.7%,x
S=C(NCc1ccco1)Nc1ccc(Cl)cc1,-23.8%,15.5*,-8.0%,-9.4%,15.6
COc1cc(OC)cc(C(=O)N/N=C(\C)CC(=O)Nc2ccccn2)c1,-6.7%,1.6,-7.4%,1.9%,17.1
CCn1cc(C(=O)Nc2ccccc2C(=O)OC)c(=O)c2ccc(C)nc21,15.8%,50.6*,-8.1%,-19.7%,144.7*
O=C(Nc1ccc(Oc2ccccc2)cc1)C1CCCO1 (stereo unspecified),-0.2%,30.8*,-12.9%,u,190.5*
COc1cc2[nH]c(C(=O)NCC3CCCO3)cc2c(OC)c1OC (stereo unspecified),-22.7%,-5.1,-3.5%,u,-16.9
Cc1nn(-c2ccc(N3CCCCC3)nn2)c(C)c1CCC(=O)Nc1cccc(F)c1,49.4%,44.3*,u,-3.1%,83.7*
O=C(NCC1CCCO1)c1cc(Br)c(Br)s1 (stereo unspecified),-8.2%,7.8,-14.1%,u,21.6
Cc1cc(C)cc(-n2ncc3c2CCCC3NC(=O)c2cc(C)oc2C)c1 (stereo unspecified),19.8%,8.0,-2.8%,-10.9%,8.9
COc1ccccc1C(=O)N/C(=C/c1ccc2c(c1)OCO2)C(=O)Nc1ccc(C(=O)O)cc1,-17.2%,-3.9,0.5%,u,-5.3
Cc1ccc(NC(=O)c2ccc(OC(=O)COc3ccc(Cl)cc3C)cc2)cc1,-11.2%,45.8*,2.9%,u,14.7
CCCCN(CC)CCCn1cnc2c([nH]c3ccc(Cl)cc32)c1=O,x,x,x,-8.2%,x
